Assay [1] can be described thus: E. coli DRC41 culture turbidity changes, primary screen, E. coli filamentation inducer project, strain DRC41, OD650, 48 h (AID 1152).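 Note: E. coli MC1000 strain DRC41 lacking acrAB efflux pump and sulA.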 To be noted: E. coli DRC41 (acrAB sulA), higher = more signal, called active from +8 up or from −8 down.
Assay [2] is described as follows: small-molecule binders of probe aLefty1, primary screen, biochemical, small-molecule microarray, 635/667 nm fluorescence (AID 1153).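 Note: score merges spot fluorescence with signal-to-noise ratio from the scanned slide images.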 To be noted: higher = more signal.
Assay [3] is described as follows: PSAC antagonists in infected red cells, primary screen, cell-based, P. falciparum Indochina, OD700, 1 h (AID 1154). As to conditions: P. falciparum Indochina infected RBC osmotic lysis, higher = more signal, called active from +8 up or from −8 down.
Assay [4] is described as follows: PSAC antagonists in infected red cells, primary screen, cell-based, P. falciparum Indochina, OD700, 2 h (AID 1155).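 Note: lysis reports solute entry through the parasite surface anion channel PSAC; channel blockers reduce lysis of infected cells.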 As to conditions: P. falciparum Indochina infected erythrocytes, osmotic lysis OD700; higher = more signal, called active from +8 up or from −8 down.
Assay [5] in a line: osmotic lysis modulators in infected erythrocytes, primary screen, PSAC antagonist project, cell-based, P. falciparum Indochina, OD700, 3 h (AID 1156). As to conditions: higher = more signal, called active from +8 up or from −8 down.
Assay [6] can be described thus: PSAC antagonists in infected red cells, primary screen, cell-based, P. falciparum Indochina, OD700, 18 h (AID 1157). To be noted: P. falciparum Indochina infected erythrocytes, osmotic lysis OD700, 18 h; higher = more signal, called active from +8 up or from −8 down.
Assay [7] in a line: modulators of S6 phosphorylation in cells, primary screen, cell-based, A549, cytoblot, luminescence, serum-stimulated (AID 1158).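 Note: serum-stimulated A549 lung adenocarcinoma cells; signal is phosphorylated S6 detected by cytoblot immunostaining with HRP secondary.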 As to conditions: A549 phospho-S6 cytoblot, 5 h, higher = more signal.
In assay [8] the target is NADPH oxidase 2 (Homo sapiens) (UniProt P04839). The assay can be described thus: NOX2-dependent H2O2 signal modulators, primary screen, NOX inhibitor project, cell-based, HEK293-NOX2, PMA-stimulated, Amplex Red fluorescence (AID 1159). Note: test concentration not given here. To be noted: 45 min, higher = more signal, called active from +8 up or from −8 down.
Assay [9] has as its target NADPH oxidase 4 (Homo sapiens) (UniProt Q9NPH5). The experiment in a line: NOX4-dependent H2O2 signal modulators, primary screen, NOX inhibitor project, cell-based, HEK293-NOX4, tetracycline-induced, Amplex Red fluorescence (AID 1160). As to conditions: 45 min, higher = more signal, called active from +8 up or from −8 down.
Assay [10] addresses NADPH oxidase 5 (Homo sapiens) (UniProt Q96PH1). The assay can be described thus: NOX5-dependent H2O2 signal modulators, primary screen, NOX inhibitor project, cell-based, HEK293-NOX5, Amplex Red fluorescence (AID 1161). To be noted: HEK293-NOX5, ionomycin, 45 min, higher = more signal.

Several values for one entry are separate records, joined by “and”; a condition that tells them apart may be missing. Equal entries are not always repeated. Activity calls are given as the source filed them.

Sequence of NADPH oxidase 2 (Homo sapiens) (P04839 whole entry, looked up): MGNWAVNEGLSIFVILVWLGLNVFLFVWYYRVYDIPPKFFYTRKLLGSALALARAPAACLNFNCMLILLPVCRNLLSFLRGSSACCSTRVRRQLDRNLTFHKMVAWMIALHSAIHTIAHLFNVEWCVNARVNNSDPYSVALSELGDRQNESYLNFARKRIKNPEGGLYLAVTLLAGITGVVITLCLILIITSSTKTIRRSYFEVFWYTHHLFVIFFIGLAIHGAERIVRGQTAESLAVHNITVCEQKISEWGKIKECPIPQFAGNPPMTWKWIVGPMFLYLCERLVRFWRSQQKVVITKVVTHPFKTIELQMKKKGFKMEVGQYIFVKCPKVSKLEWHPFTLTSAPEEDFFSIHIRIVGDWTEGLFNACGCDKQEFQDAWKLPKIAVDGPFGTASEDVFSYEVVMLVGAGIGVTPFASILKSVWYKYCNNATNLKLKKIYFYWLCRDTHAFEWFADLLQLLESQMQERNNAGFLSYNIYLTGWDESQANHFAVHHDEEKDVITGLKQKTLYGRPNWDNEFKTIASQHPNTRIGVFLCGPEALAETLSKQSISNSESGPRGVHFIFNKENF
Sequence of NADPH oxidase 5 (Homo sapiens) (Q96PH1 whole entry, looked up): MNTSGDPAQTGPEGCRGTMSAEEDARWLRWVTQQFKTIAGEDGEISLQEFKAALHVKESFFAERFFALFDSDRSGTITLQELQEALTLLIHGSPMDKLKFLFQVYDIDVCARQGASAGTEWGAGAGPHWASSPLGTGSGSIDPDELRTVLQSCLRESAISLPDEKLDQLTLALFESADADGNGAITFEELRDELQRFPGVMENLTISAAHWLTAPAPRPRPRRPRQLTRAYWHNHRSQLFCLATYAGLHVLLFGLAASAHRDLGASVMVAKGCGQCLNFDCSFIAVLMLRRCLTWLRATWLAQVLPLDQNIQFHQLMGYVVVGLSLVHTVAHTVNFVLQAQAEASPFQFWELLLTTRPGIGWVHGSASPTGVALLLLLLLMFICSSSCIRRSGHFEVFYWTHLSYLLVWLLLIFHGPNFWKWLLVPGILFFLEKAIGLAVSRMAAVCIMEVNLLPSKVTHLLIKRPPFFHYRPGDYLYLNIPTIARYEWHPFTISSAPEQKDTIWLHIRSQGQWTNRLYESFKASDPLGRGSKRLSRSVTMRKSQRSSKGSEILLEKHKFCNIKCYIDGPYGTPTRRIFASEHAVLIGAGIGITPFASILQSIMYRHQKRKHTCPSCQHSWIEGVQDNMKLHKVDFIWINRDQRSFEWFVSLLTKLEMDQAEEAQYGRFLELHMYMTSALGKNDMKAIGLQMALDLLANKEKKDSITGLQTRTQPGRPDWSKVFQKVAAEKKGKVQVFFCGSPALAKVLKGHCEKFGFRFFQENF
Sequence of NADPH oxidase 4 (Homo sapiens) (Q9NPH5 whole entry, looked up): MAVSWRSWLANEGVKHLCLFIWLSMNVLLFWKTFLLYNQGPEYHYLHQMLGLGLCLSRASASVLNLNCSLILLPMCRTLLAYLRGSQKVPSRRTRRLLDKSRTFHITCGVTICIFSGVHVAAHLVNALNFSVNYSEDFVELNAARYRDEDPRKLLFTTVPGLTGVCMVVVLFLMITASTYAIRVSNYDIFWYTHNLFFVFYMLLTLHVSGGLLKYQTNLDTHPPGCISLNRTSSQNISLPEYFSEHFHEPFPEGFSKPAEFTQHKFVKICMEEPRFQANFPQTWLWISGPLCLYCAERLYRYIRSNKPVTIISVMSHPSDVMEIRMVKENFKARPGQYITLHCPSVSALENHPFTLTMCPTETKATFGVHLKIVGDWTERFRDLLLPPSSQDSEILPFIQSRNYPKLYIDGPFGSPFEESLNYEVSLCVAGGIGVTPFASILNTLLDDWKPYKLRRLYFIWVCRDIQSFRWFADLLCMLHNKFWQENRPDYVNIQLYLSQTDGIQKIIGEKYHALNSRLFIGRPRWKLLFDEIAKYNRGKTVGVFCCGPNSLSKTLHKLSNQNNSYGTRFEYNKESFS

As to `C=CCN(CCCC)C(=O)C1N(C(C)(C)CO)C(=O)C2C(C(=O)O)C3C=CC21O3` (stereo not given), the z-score in assay [1] is -0.2 (inactive) and -0.302 (inactive); in assay [3], 0.109 (inactive) and 0.0708 (inactive); in assay [4], 0.134 (inactive) and 0.354 (inactive); in [5], -0.724 (inactive) and -1.27 (inactive); in assay [6], 0.0135 (inactive) and -0.109 (inactive); in assay [7], 0.301 and -0.335. Also, the z-score in assay [8] is 0.209 (inactive) and 0.495 (inactive); in assay [9], 0.0887 (inactive) and -0.0844 (inactive); in assay [10], 0.616 and 0.0892. Moreover, in [2], the composite z-score is -0.255 and -0.488.
With `C=CCN(CCCC)C(=O)C(c1cccs1)N(C(=O)/C=C\C(=O)O)c1ccc(CCO)cc1` (stereo not given), the z-score was 0.369 (inactive) and 0.133 (inactive) in assay [1]; 0.855 (inactive) and 1.03 (inactive) in [3]; -0.14 (inactive) and -0.182 (inactive) in assay [4]; 0.517 (inactive) and 0.0377 (inactive) in [5]; 0.0866 (inactive) and 0.233 (inactive) in assay [6]; 0.0768 and 0.0738 in [7]. Further, the z-score in assay [8] is 0.377 (inactive) and 0.12 (inactive); in assay [9] it was -0.432 (inactive) and -0.518 (inactive); in [10], 1.18 and -0.0206. For the same compound, in assay [2], the composite z-score is -0.279 and -0.147.
As for `CCCNC(=O)OC[C@H]1O[C@H](CCON=C(C)CCN2CCc3nc(-c4ccccc4)c(-c4ccccc4)cc3C2)C=C[C@@H]1Oc1ccc(OC)cc1`, the z-score in assay [1] is -1.29 (inactive); in [3] it was 1.77 (inactive); in [4], 0.454 (inactive); in assay [5] it was 0.571 (inactive); in [6], 0.441 (inactive); in [7], 0.0851. Moreover, the z-score is -0.473 (inactive) in [8], -2.55 (inactive) in assay [9] and -2.17 in [10]. Further, the composite z-score in [2] is -0.0054.
Regarding `C=CCN(C(=O)C1N(C(C)(C)CO)C(=O)C2C(C(=O)O)C3C=CC21O3)c1ccc(OC)cc1` (stereo not given), the z-score is 2.14 (inactive) and 0.776 (inactive) in [1]; 2.3 (inactive) and -0.0606 (inactive) in [3]; -0.613 (inactive) and -0.0765 (inactive) in assay [4]; -1.82 (inactive) and 0.228 (inactive) in assay [5]; -0.646 (inactive) and -0.183 (inactive) in assay [6]; 0.228 and -0.0837 in assay [7]. Also, the z-score in assay [8] was 0.833 (inactive) and -0.0915 (inactive); in assay [9], -2.16 (inactive) and -2.56 (inactive); in assay [10], 0.782 and -1.03. For the same compound, in assay [2], the composite z-score was -0.0544 and -0.333.
Consider `C=CCN(CCCC)C(=O)C(c1cccs1)N(C(=O)/C=C\C(=O)O)c1c(Cl)cccc1CO` (stereo not given), for which the z-score was 0.518 (inactive) and 0.0558 (inactive) in assay [1]; 0.111 (inactive) and 0.897 (inactive) in [3]; -0.0165 (inactive) and -0.14 (inactive) in assay [4]; -0.38 (inactive) and 0.0904 (inactive) in [5]; 0.113 (inactive) and 0.283 (inactive) in [6]; 1.21 and 0.596 in [7]. The z-score in [8] is 0.148 (inactive) and 0.256 (inactive); in assay [9] it was -0.319 (inactive) and -0.507 (inactive); in [10], 0.16 and 0.227. In addition, the composite z-score in assay [2] is -0.148 and -0.0099.
For the compound `O=C1[C@H]2[C@H]3[C@H](O)[C@H](O)CC(=NOCc4ccccc4)[C@H]3CC[C@H]2C(=O)N1Cc1ccccc1`, the z-score was -0.925 (inactive) in assay [1]; 5.58 (inactive) in assay [3]; 0.42 (inactive) in assay [4]; 0.224 (inactive) in assay [5]; -0.456 (inactive) in [6]; 0.741 in assay [7]. Besides, the z-score was -1.14 (inactive) in assay [8], -2.92 (inactive) in [9] and -2.42 in [10]. Further, in [2], the composite z-score was 0.0037.
For the compound `C=CCN(C(=O)C(c1cccs1)N(CCOCCO)C(=O)/C=C\C(=O)O)C(C)(C)C` (stereo not given), the z-score in assay [1] is 1.56 (inactive) and 0.971 (inactive); in [3], -1.2 (inactive) and -1.15 (inactive); in assay [4], -0.172 (inactive) and -0.307 (inactive); in assay [5], 0.0342 (inactive) and -0.837 (inactive); in assay [6], 0.011 (inactive) and -0.113 (inactive); in assay [7], 0.234 and 0.15. In addition, the z-score was -0.302 (inactive) and -0.0837 (inactive) in assay [8]; -0.904 (inactive) and -0.857 (inactive) in assay [9]; 0.0514 and 0.0449 in [10]. Also, in assay [2], the composite z-score was -0.371 and -0.355.
For the compound `C[C@@H]1CC[C@@H](C(=O)O)N[C@H]1c1ccc(-c2ccco2)cc1`, the z-score in assay [1] is -0.601 (inactive); in [3] it was 0.732 (inactive); in assay [4], 1.2 (inactive); in assay [5], 0.871 (inactive); in [6], 0.883 (inactive); in [7], -0.282. Also, the z-score in assay [8] was -0.71 (inactive); in [9], 0.156 (inactive); in assay [10], 0.798. The composite z-score in [2] is 0.0721.
Take `CCCCN1CC=CC23O[C@@H]4C=CCCOC(=O)C4[C@H]2C(=O)N(C(C)CO)[C@@H]3C1=O` (stereo not given in full): the z-score is -0.462 (inactive) and -0.0672 (inactive) in assay [1]; 1.77 (inactive) and 0.636 (inactive) in assay [3]; 0.446 (inactive) and 1.06 (inactive) in assay [4]; 0.874 (inactive) and 1.09 (inactive) in [5]; 0.234 (inactive) and 0.601 (inactive) in assay [6]; 1.48 and 1.2 in [7]. In addition, the z-score was 1.49 (inactive) and 1.3 (inactive) in [8]; 0.784 (inactive) and 0.359 (inactive) in assay [9]; 2.31 and 2 in assay [10]. The composite z-score in assay [2] was -0.007 and 0.0181.

(Values after PubChem BioAssay.)
